# Screening results: PubChem BioAssay, National Center for Advancing Translational Sciences (NCATS)
# Hits are enriched below; roughly 9.4% of the tested compounds scored in any of these assays.
# NPC1 prom act: NPC1 promoter activation; 320,000 tested, 2.4% active; Huh7 NPC1 promoter luciferase reporter, 24 h; Potency, µM (titrated, usually from 9.22 µM), for inactives: at the top dose activation, usual class: activators; also: % of control where 0% means no effect; nearly all actives have a fitted effect of over 60% in size
#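 In 1536-well qHTS, Huh7 cells harboring an NPC1 promoter–luciferase construct received compound for 24 h; activation was quantified by luminescence following luciferase reagent addition.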
# SMN2 splice up: enhancers of SMN2 splice variant expression; AID 1458; 210,000 tested, 2.8% active; HEK293 SMN2-luciferase splicing reporter, luminescence, 30-36 h; Potency, µM (doses to about 46.1 µM), inactives show at the top dose activity change, positive = activation, actives largely listed as activators; also: % of control where 0% means no effect; nearly all actives have a fitted effect of over 55% in size
#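 HEK293 cells carry an SMN2 minigene-luciferase reporter in which exon 7 inclusion puts luciferase in frame. Cells were seeded at 2000 cells/well, attached for 10-12 hours, then exposed to compounds for 30-36 hours at 37C before ONE-Glo luminescence.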
# ELG1 DNA repair: inhibitors of ELG1-dependent DNA repair in HEK293T cells | HEK293T ELG1-luciferase reporter, luminescence, 16 h; DNA damage induced by 5-fluorouridine | Potency, µM (highest dose often 46.1 µM), for inactives: top-dose activity change, negative = inhibition, usual class: inhibitors | 330,000 tested, 2.3% active | AID 504467; also: % is scaled to controls: 0 for no effect and ±100 for the full control effect; nearly all actives have a fitted effect of over 55% in size
#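 Cells (2,000 per well) received 5-fluorouridine plus test compound or DMSO and were incubated 16 hr at 37 °C, 5% CO2. Luciferase activity was read by luminescence 30 min after ONE-Glo addition; signal suppression marked inhibition of damage-induced ELG1 function.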
# FLuc modulator: firefly luciferase modulation, counter-screen for miR-21 project; purified FLuc, Km substrates, luminescence inhibition; Potency, µM (top dose mostly 57.5 µM), for inactives: at the highest dose activity change, negative = inhibition, most hits filed as inhibitors; 360,000 tested, 6.9% active;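 also: plate controls were vehicle for no effect and reference inhibitor for full effect; nearly all actives have a fitted effect of over 55% in size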
# Target sequence (P08659 whole entry, looked up): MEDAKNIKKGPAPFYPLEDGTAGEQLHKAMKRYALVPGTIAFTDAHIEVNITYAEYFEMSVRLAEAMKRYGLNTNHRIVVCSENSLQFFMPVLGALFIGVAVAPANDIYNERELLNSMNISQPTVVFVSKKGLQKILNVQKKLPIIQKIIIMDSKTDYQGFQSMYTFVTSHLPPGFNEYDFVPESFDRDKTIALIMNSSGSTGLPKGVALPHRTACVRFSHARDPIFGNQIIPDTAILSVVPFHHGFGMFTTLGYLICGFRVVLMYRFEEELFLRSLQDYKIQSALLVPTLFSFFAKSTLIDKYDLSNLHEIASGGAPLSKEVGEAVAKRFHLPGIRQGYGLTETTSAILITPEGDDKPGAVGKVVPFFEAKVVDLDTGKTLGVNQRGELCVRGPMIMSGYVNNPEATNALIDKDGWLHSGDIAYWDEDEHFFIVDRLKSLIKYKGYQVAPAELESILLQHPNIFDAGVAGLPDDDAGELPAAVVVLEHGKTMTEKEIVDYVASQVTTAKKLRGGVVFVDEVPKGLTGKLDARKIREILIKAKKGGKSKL
#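 Purified P. pyralis luciferase (10nM final) with 10uM D-luciferin and 10uM ATP (Km levels) in 50mM Tris acetate pH 7.5, 10mM Mg acetate, 0.01% Tween-20, 0.05% BSA; qHTS 6-point titration, ~60 µM downward; luminescence read.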
# ELG1 genotox: inducers of genotoxicity in HEK293T ELG1-luciferase cells. 330,000 tested, 1.3% active. AID 504466. Potency, µM (top dose mostly 46 µM), inactives show at the highest dose activity change, positive = activation, usual class: activators. HEK293T ELG1-luciferase reporter, luminescence, 16 h; also: % of control where 0% means no effect; nearly all actives have a fitted effect of over 60% in size
#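 Luminescence read-out: rising ELG1-luciferase signal, reflecting elevated ELG1 protein under genetic stress, flags genotoxic compounds. Cells were treated for 16 hr at 37 °C before ONE-Glo detection.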
# Rab9 prom act: activators of Rab9 promoter | Huh7 Rab9 promoter-luciferase reporter, luminescence, 24 h | Potency, µM (highest dose often 9.22 µM), for the others: at the top dose activation, negative = inhibition, hits mostly activators | 320,000 tested, 2.8% active | AID 485297; also: % of control where 0% means no effect; nearly all actives have a fitted effect of over 60% in size
#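 Luminescence from Amplite-detected luciferase (10 minutes, ambient) reports Rab9 promoter activation. Before that, stable Rab9-luciferase Huh7 cells (1500/well, reduced-serum OP-MEM I plus 10% FBS) were exposed to compound for 24 hours at 37C.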
# Active calls of the source: *; ? = inconclusive; / = not tested or not shown; [ ] = remark or other dose. Calls follow the shape of the dose curve; as a rule, active = well fitted curve in the direction sought with a large enough effect; inconclusive = small, poorly fitted or top-dose-only effect, or another doubt; inactive = no such curve, though single readings can be large; an effect the other way counts as inactive or inconclusive. Potency is read from the fitted curve at half-maximal effect.
SMILES,NPC1 prom act,SMN2 splice up,ELG1 DNA repair,FLuc modulator,ELG1 genotox,Rab9 prom act
CCn1c(C)cc(/C=C2\NC(=O)N(Cc3ccc(Cl)cc3)C2=O)c1C,-4.0%,1.2%,5.5%,0.2%,11.0%,-1.5%
O=C(O)CCN1C(=O)CC(N2C(=O)/C(=C/c3ccc(Cl)cc3)SC2=S)C1=O (centres undefined),-5.4%,1.2%,-1.6%,19µM*,-5.8%,0.1%
O=c1c2ccccc2c(C=NC2CCN(Cc3ccccc3)CC2)c(O)n1Cc1ccc2c(c1)OCO2,-7.5%,2.8%,6.51µM*,-0.6%,-1.5%,-0.3%
O=C(Nc1cccc(Cl)c1Cl)c1ccc2c(c1)N(Cc1cccc(Cl)c1)C(=O)c1ccccc1S2=O (centres undefined),/,/,/,-2.1%,/,/
COc1ccc(Cl)cc1C(=O)Nc1cccnc1,-0.1%,/,6.6%,-6.4%,0.9%,-0.3%
COc1ccc(-c2cn3c4c(sc3n2)CCCC4)cc1,1µM*,1.26µM*,?,0.213µM*,?,0.501µM*
CN(C)c1ccc(C(=O)OCC(=O)NC2CCCCCC2)cc1,-4.1%,-5.2%,-17.5%,-2.8%,-7.2%,0.0%
CCc1ccc(C(=O)COC(=O)c2ccc(-c3nnc(-c4ccccc4)o3)cc2)cc1,0.891µM*,7.94µM*,?,-3.8%,?,0.562µM*
COc1cccc(-n2ccn(CC(=O)c3ccc(F)cc3)c(=O)c2=O)c1,/,/,/,-8.8%,/,/
CC1CCCC2(C1)NC(=S)N(c1ccccc1)N2 (centres undefined),6.4%,-10.8%,0.8%,-3.9%,1.6%,-9.6%
COc1ccc(-n2nc3cc(C)c(NC(=S)NC(=O)c4ccccc4C)cc3n2)cc1,0.6%,9.0%,?,2.39µM*,?,15.5%
COc1cccc(NC(=O)Cn2c(=O)n(Cc3ccco3)c(=O)c3cc(OC)c(OC)cc32)c1,/,-2.1%,/,-7.2%,/,/
Cc1ccc(C)c2[nH]c(=O)c(CN(CCN3CCCC3)C(=O)Nc3cccc(Cl)c3)cc12,-15.8%,-15.9%,14.6µM*,-1.6%,-6.6%,-14.5%
O=C(CCC1CCCC1)Nc1ccc(Br)cn1,?,?,?,-4.3%[2.3 µM],20.0%,2.24µM*
CCS(=O)(=O)c1ncc(N(Cc2cccc(F)c2)Cc2ccco2)c(C(=O)Nc2ccccc2Cl)n1,/,/,/,4.3%,/,/
COc1ccc2c(c1)C(=O)[C@@H](OC(=O)NCc1ccc3c(c1)OCO3)[C@H](c1ccc(OC)c(Br)c1)O2,-1.5%,10.1%,18.4µM*,-1.9%,-0.9%,0.1%
O=C(O)c1cc(-c2cccc3ccccc23)nc2ccccc12,1.3%,/,-9.1%,26.9µM*,-6.9%,-2.4%
CCOc1ccccc1Oc1coc2cc(O)ccc2c1=O,14.6%,1.9%,?,-11.1%,3.7%,15.5%
COc1ccc2[nH]c(=O)c(CN(Cc3cccs3)S(=O)(=O)c3cccc4nsnc34)cc2c1,-17.3%,-50.3%,1.3µM*,-1.0%,-29.0%,-10.5%
COc1ccc(C(=O)Cn2nnc(-c3ccccc3F)n2)cc1,21.1%,/,12.8%,15.1µM*,4.4%,27.5%
O=C(O)c1ccc(Cl)c(S(=O)(=O)Nc2ccccc2C(=O)Nc2ccc(Cl)cc2)c1,14.3%,/,29.1%,26.9µM*,9.9%,15.7%
COc1ccc(Cl)cc1C(=O)NNC(=O)c1ccc(F)c(S(=O)(=O)N2CCOCC2)c1,/,/,?,/,-5.0%,/
CCc1ccc(C(=O)COC(=O)CNC(=O)CNC(=O)Cc2ccccc2)cc1,1.0%,-6.7%,?,?,-1.4%,-2.3%
O=C(N/N=C/c1cc([N+](=O)[O-])ccc1O)c1c[nH]c2ccccc12,-0.4%,/,8.2µM*,-9.5%,15.5%,-2.7%
CCOC(=O)c1c(S(=O)(=O)N2CCC(C(=O)Nc3ccc(C)cn3)CC2)c(C)n(C)c1C,/,/,/,3.0%,/,/
Cc1ccc(NC(=O)N2CCOCC2)c(C)c1,0.9%,-4.4%,7.4%,0.0%,-1.7%,?
O=C(c1ccccc1)c1nnc(-c2ccccc2F)o1,16.3%,26.2%,?,0.536µM*,16.4µM*,24.0%
CC(=O)N1CCc2cc(Br)cc(S(=O)(=O)N3CCC(C)CC3)c21,/,4.2%,/,-2.1%,/,/
CCOC(=O)c1c(C)n(C)c2ccc(OCC(O)Cn3nc(C)cc3C)cc12 (centres undefined),-2.8%,17.5%,20.6µM*,-1.3%,-17.7%,-7.8%
COc1ccc(NC(=O)COc2ccccc2C#N)c(S(=O)(=O)N2CCCCC2)c1,4.4%,-17.0%,20.6µM*,1.5%,-1.5%,5.6%
